# Laboratory results reported in PubChem BioAssay AID1159577 (Broad Institute, 2015).
# Hit rate of the full screen: of about 1,300 compounds, about 240 (18%) were called active. Another 8% or so got no clear call; they are omitted. How the calls were made is not given here. The list is a sample of the results. Results with a measured potency or affinity are listed apart.
# Assay: toxicity to human hepatoma HepG2 cells – cell-based, cherry-picked samples, cytotoxicity control, dose response (AID 1159577);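 further: 0% = neutral control wells and -100% = positive control wells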
# Details: HepG2 cytotoxicity counterscreen, plate reader; series mostly up to 19.5 µM; activity change, negative = cytotoxicity: at the top concentration
row,Compound,"activity change, negative = cytotoxicity"
1,CO[C@H]1CN(C)C(=O)c2cc(NC(=O)C3CC3)ccc2OC[C@H](C)N(Cc2cc(F)ccc2F)C[C@H]1C,10.8% (inactive)
2,COCC(=O)N1[C@@H](C#N)[C@H](c2ccccc2-c2ccccc2)[C@@H]1CO,-10.8% [at 21 µM] (inactive)
3,CCCC#Cc1ccc2c(c1)[C@@H]1[C@@H](CCN1S(=O)(=O)c1ccccc1C)[C@@H](CO)N2,6.95% [at 21 µM] (inactive)
4,COc1ccc2c3c([nH]c2c1)[C@H](CO)N(Cc1cc(F)ccc1F)CC31CN(C(=O)C2CCC2)C1,9.59% (inactive)
5,COc1ccc(-c2ccccc2[C@H]2[C@@H](C#N)N(C(=O)C3CCCCC3)[C@H]2CO)cc1,1.19% (inactive)
6,C[C@@H]1CN([C@H](C)CO)C(=O)c2cccc(NC(=O)c3ccc(-c4nccs4)cc3)c2O[C@H]1CN(C)Cc1ccc2c(c1)OCO2,0.334% (inactive)
7,N#C[C@@H]1[C@H](c2ccc(C3=CCCC3)cc2)[C@@H](CO)N1C(=O)NC1CCCC1,-23.9% (inactive)
8,CCCNC[C@H]1[C@@H](c2ccc(C3=CCCCC3)cc2)[C@@H](CO)N1C(=O)C1CCC1,-12.2% (inactive)
9,CCC(=O)N1[C@H](CO)[C@H](c2ccc(C3=CCCCC3)cc2)[C@H]1CNCC1CCC1,-15% (inactive)
10,C/C=C/c1ccc([C@H]2[C@@H](CO)N(C(=O)C3CCCC3)[C@H]2CNCCC)cc1,-0.865% [at 21 µM] (inactive)
11,CCCNC(=O)N1[C@H](C#N)[C@@H](c2ccccc2C2=CCCC2)[C@@H]1CO,-20.4% [at 21 µM] (inactive)
12,N#C[C@@H]1[C@@H](c2ccc(C3=CCCCC3)cc2)[C@H](CO)N1C(=O)NC1CCCC1,3.23% (inactive)
13,CCCNC(=O)N1[C@H](C#N)[C@H](c2ccc(C3=CCCCC3)cc2)[C@H]1CO,-10.4% [at 21 µM] (inactive)
14,OC[C@@H]1[C@H](c2ccc(C3=CCCC3)cc2)[C@@H](CNC2CCCC2)N1CC1CC1,-13.2% (inactive)
15,COc1ccc(C#Cc2cccc(-c3nc(C(=O)NCc4ccc5c(c4)OCO5)cc4c3[C@@H](CCO)N(S(=O)C(C)(C)C)C4)c2)cc1OC (stereo not given in full),8.9% (inactive)
16,C[C@H]1CN([C@@H](C)CO)C(=O)c2c(c3ccccc3n2C)-c2ccccc2CO[C@@H]1CN(C)C(=O)Nc1cccc(F)c1,-4.89% (inactive)
17,Cc1ccc(S(=O)(=O)N(C)C[C@H]2Oc3cc(C#Cc4ccncc4)ccc3S(=O)(=O)N([C@@H](C)CO)C[C@@H]2C)cc1,4.85% (inactive)
18,CO[C@@H]1CN(C)C(=O)c2ccc(NC(=O)Nc3ccccc3F)cc2OC[C@@H](C)N(CCC(F)(F)F)C[C@H]1C,35.7% [at 21 µM] (inactive)
19,CO[C@H]1CN(C)C(=O)c2ccc(NS(=O)(=O)CC(F)(F)F)cc2OC[C@H](C)N(C)C[C@@H]1C,0.408% [at 21 µM] (inactive)
20,COc1ccc(C#Cc2ccc([C@@H]3[C@@H](CO)N4C(=O)CN(C(=O)c5ccccc5)C[C@H]34)cc2)cc1,-1.78% (inactive)
21,COc1cccc(C#Cc2ccc([C@H]3[C@@H](CO)N(C(=O)C4CCC4)[C@H]3C#N)cc2)c1,6.14% (inactive)
22,C[C@H]1CN([C@@H](C)CO)C(=O)c2cc(NC(=O)Nc3cccc4ccccc34)ccc2O[C@H]1CN(C)C(=O)Nc1ccc(C(F)(F)F)cc1,4.51% (inactive)
23,C[C@@H]1CN([C@H](C)CO)C(=O)c2cccc(NC(=O)Nc3cccc4ccccc34)c2O[C@@H]1CN(C)C(=O)Nc1ccc(C(F)(F)F)cc1,2.88% (inactive)

row,Compound,"activity change, negative = cytotoxicity"
1,COc1ccccc1S(=O)(=O)N[C@H]1CC[C@@H](CCn2cc(C3CCCC3)nn2)O[C@@H]1CO,7% (inactive)
2,COc1cccc(-c2cn(CC[C@@H]3CC[C@@H](NS(=O)(=O)c4ccccc4Cl)[C@H](CO)O3)nn2)c1,1.93% (inactive)
3,COc1ccc(C#Cc2cccc(-c3nc(C(=O)N[C@@H]4CCN(Cc5ccccc5)C4)cc4c3[C@H](CCO)N(S(=O)C(C)(C)C)C4)c2)cc1OC (stereo not given in full),-5.33% (inactive)
4,O=C(Nc1ccc(F)cc1)N1CCCCN2[C@H](C1)[C@H](c1ccc(C#Cc3ccccc3)cc1)[C@@H]2CO,-8.08% (inactive)
5,O=C(Nc1ccc(F)cc1)N1CCCCN2[C@H](CO)[C@H](c3ccc(C#Cc4ccccc4)cc3)[C@@H]2C1,5.78% (inactive)
6,CCC(=O)N1CC2(C1)[C@H](c1ccccc1)[C@H](CO)N2Cc1ccccc1OC,-15.2% (inactive)
7,CC(C)(C)[S@](=O)N1Cc2cc(C(=O)NCc3ccccc3F)nc(-c3cccc(-c4ccncc4)c3)c2[C@@H]1CCO,3.09% [at 21 µM] (inactive)
8,COc1ccc(-c2ccc([C@@H]3[C@@H](CO)N4CCCCN(C(=O)c5ccc6c(c5)OCO6)C[C@@H]34)cc2)cc1,-15.9% (inactive)
9,COc1ccc(CNC(=O)c2cc3c(c(-c4cccc(-c5cccc(C#N)c5)c4)n2)[C@H](CCO)N([S@@](=O)C(C)(C)C)C3)cc1,8.03% [at 21 µM] (inactive)
10,C[C@H]1CN([C@@H](C)CO)C(=O)c2c(c3ccccc3n2C)-c2ccccc2CO[C@H]1CN(C)S(=O)(=O)c1ccc([N+](=O)[O-])cc1,24.4% (inactive)
11,N#C[C@@H]1[C@H](c2ccccc2-c2ccc(F)cc2)[C@H](CO)N1C(=O)NC1CCCC1,-6.01% [at 21 µM] (inactive)
12,Cc1ccccc1S(=O)(=O)N(C)C[C@H]1OCc2ccccc2-c2ccccc2C(=O)N([C@@H](C)CO)C[C@H]1C,14.9% (inactive)
13,CO[C@H]1CN(C)C(=O)c2cc(NC(=O)c3nc4ccccc4s3)ccc2OC[C@H](C)NC[C@@H]1C,3.64% (inactive)
14,CO[C@@H]1CN(C)C(=O)c2cc(NC(=O)c3nc4ccccc4s3)ccc2OC[C@H](C)NC[C@H]1C,-7.06% [at 18 µM] (inactive)
15,CO[C@@H]1CN(C)C(=O)c2ccc(NC(=O)C3CC3)cc2OC[C@@H](C)N(Cc2cc(F)ccc2F)C[C@H]1C,28.2% (inactive)
16,COc1ccc(C#Cc2ccc3c(c2)[C@@H]2[C@@H](CCN2C(=O)C2CCCC2)[C@@H](CO)N3)cc1,-3.3% (inactive)
17,CCC(=O)N1CC2(C1)CN(Cc1ccccc1Cl)[C@@H](CO)c1[nH]c3cc(OC)ccc3c12,-18% (inactive)
18,COc1ccccc1NC(=O)N1CC[C@H]2[C@@H]1c1cc(C#Cc3ccc(F)cc3)ccc1N(C)[C@H]2CO,0.332% (inactive)
19,C[C@H]1CN([C@@H](C)CO)C(=O)c2c(c3ccccc3n2C)-c2ccccc2CO[C@@H]1CN(C)S(=O)(=O)c1ccccc1F,26.4% (inactive)
20,COc1cccc(NC(=O)Nc2ccc3c(c2)C(=O)N(C)C[C@@H](OC)[C@H](C)CN[C@@H](C)CO3)c1,14.9% (inactive)
21,CO[C@@H]1CN(C)C(=O)c2ccc(NC(=O)c3ccc(F)cc3)cc2OC[C@@H](C)N(C(=O)c2ccc(F)cc2)C[C@@H]1C,-17.4% (inactive)
22,CO[C@@H]1CN(C)C(=O)c2cc(NC(=O)c3ccc(Oc4ccccc4)cc3)ccc2OC[C@H](C)NC[C@@H]1C,-20.5% (inactive)
